According to PubChem BioAssay (NCATS):
Inconclusive results are not listed. Calls of active or inactive are those of the source. Calls follow the shape of the dose curve; as a rule, active = well fitted curve in the direction sought with a large enough effect; inconclusive = small, poorly fitted or top-dose-only effect, or another doubt; inactive = no such curve, though single readings can be large; an effect the other way counts as inactive or inconclusive.

Key:
[1] = qHTS of pediatric cancer cell lines to identify multiple opportunities for drug repurposing: Confirmatory screen for MG 63 (6-TG R) cells (AID 1347119); settings: MG-63 (6-TG resistant) osteosarcoma viability; series mostly up to 45.9 µM; also: nearly all actives have a fitted effect of over 55% in size
How it was run: (§1)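 Cells (500-1,000/well) in growth media were settled 5 h at 37 degrees C, then given compounds for 48 h. Viability was read as CellTiter-Glo luminescence. Primary runs used MIPE at 11 points (0.78 nM-46 µM) and NPC at 8 points (0.59 nM-46 µM); follow-ups used 11 points.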

[2] = qHTS of pediatric cancer cell lines to identify multiple opportunities for drug repurposing: Confirmatory screen for U-2 OS cells (AID 1347122); settings: U-2 OS osteosarcoma cell viability; series mostly up to 45.9 µM; also: nearly all actives have a fitted effect of over 65% in size
How it was run: as §1

[3] = qHTS of pediatric cancer cell lines to identify multiple opportunities for drug repurposing: Confirmatory screen for Rh41 cells (AID 1347123); settings: Rh41 rhabdomyosarcoma cells, viability/cytotoxicity qHTS; series mostly up to 45.9 µM;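 also: 48 h compound exposure; nearly all actives have a fitted effect of over 60% in size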
How it was run: as §1

[4] = qHTS of pediatric cancer cell lines to identify multiple opportunities for drug repurposing: Confirmatory screen for RD cells (AID 1347124); settings: RD rhabdomyosarcoma cell viability; series mostly up to 45.9 µM;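 also: cells exposed to compound for 48 h before viability readout; nearly all actives have a fitted effect of over 65% in size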
How it was run: as §1

[5] = qHTS of pediatric cancer cell lines to identify multiple opportunities for drug repurposing: Confirmatory screen for Rh30 cells (AID 1347126); settings: Rh30 rhabdomyosarcoma cell viability; series mostly up to 45.9 µM; also: nearly all actives have a fitted effect of over 55% in size
How it was run: as §1

[6] = qHTS of pediatric cancer cell lines to identify multiple opportunities for drug repurposing: Confirmatory screen for OHS-50 cells (AID 1347128); settings: OHS-50 osteosarcoma cells viability; series mostly up to 45.9 µM;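 also: compound exposure lasted 48 h at 37 degrees C; nearly all actives have a fitted effect of over 55% in size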
How it was run: as §1

[7] = qHTS of pediatric cancer cell lines to identify multiple opportunities for drug repurposing: Confirmatory screen for SK-N-SH cells (AID 1347129); settings: SK-N-SH neuroblastoma cell viability; series mostly up to 46.1 µM;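 also: cells exposed to compound for 48 h before viability read; nearly all actives have a fitted effect of over 60% in size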
How it was run: as §1

[8] = qHTS of pediatric cancer cell lines to identify multiple opportunities for drug repurposing: Confirmatory screen for control Hh wild type fibroblast cells (AID 1347121); settings: viability qHTS; series mostly up to 45.9 µM; also: nearly all actives have a fitted effect of over 70% in size
How it was run: as §1

[9] = qHTS of pediatric cancer cell lines to identify multiple opportunities for drug repurposing: Confirmatory screen for Saos-2 cells (AID 1347127); settings: Saos-2 osteosarcoma cell viability; series mostly up to 45.9 µM; also: nearly all actives have a fitted effect of over 60% in size
How it was run: as §1

[10] = target: N-terminal Xaa-Pro-Lys N-methyltransferase 1 (Homo sapiens) (UniProt Q9BV86); test: qHTS Assay for Inhibitors of N-terminal methyltransferase 1 (NTMT1): LOPAC validation of the NTMT1 SAHH-coupled ThioGlo3 Assay (AID 1347143); settings: recombinant NTMT1, SAHH-coupled ThioGlo3 fluorescence; series mostly up to 114 µM; also: nearly all actives have a fitted effect of over 70% in size
How it was run: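 Fluorescence read-out (excitation 340nm, emission 450nm) of SAH-derived thiol, measured via SAHH coupling and ThioGlo3, taken immediately and after a 30 min room-temperature reaction, then normalized to the background read. Enzyme: NTMT1 at 125nM; cofactor SAM 100uM in the added reagent.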

Measured: Potency
Potency is read from the fitted curve at half-maximal effect.

Chain of N-terminal Xaa-Pro-Lys N-methyltransferase 1 (Homo sapiens) (Q9BV86 whole entry, looked up): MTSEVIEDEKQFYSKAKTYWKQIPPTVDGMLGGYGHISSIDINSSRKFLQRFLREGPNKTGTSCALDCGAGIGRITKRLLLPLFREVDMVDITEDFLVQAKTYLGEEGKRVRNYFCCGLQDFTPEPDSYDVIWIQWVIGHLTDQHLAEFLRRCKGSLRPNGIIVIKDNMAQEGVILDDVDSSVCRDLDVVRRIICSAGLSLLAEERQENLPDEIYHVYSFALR

CO[C@H]1CCC(O[C@H]2C[C@H]([C@]3(C)CC[C@]4(C[C@H](O)[C@@H](C)[C@@H]([C@@H](C)C=C(C)C(=O)[C@H](C)C[C@H](C)C(=O)O)O4)O3)O[C@]3(O[C@@H]([C@H]4O[C@@](O)(CO)[C@H](C)C[C@H]4C)C[C@H]3C)[C@H]2C)O[C@H]1C (stereo partly drawn)
active: [1] 2080 nM | [2] 5220 nM | [3] 1470 nM | [6] 2610 nM | [7] 5260 nM
inactive: [4] | [5]

CC1=C(O)C(=O)C=C2C1=CC=C1[C@@]2(C)CC[C@@]2(C)[C@@H]3C[C@](C)(C(=O)O)CC[C@]3(C)CC[C@]12C
active: [1] 2330 nM | [8] 4140 nM | [2] 928 nM | [3] 1470 nM | [4] 1170 nM | [5] 1850 nM | [9] 3290 nM | [6] 2610 nM | [7] 2960 nM

O=C1C(I)=CC(=C(c2cc(I)c(O)c(I)c2)c2ccccc2C(=O)O)C=C1I
active: [3] 9270 nM
not listed: [2] | [5] | [10]
inactive: all other assays above

CC=C(C)C(=O)N[C@@H](c1ccccc1)[C@@H](O)C(=O)O[C@H]1C[C@@]2(O)[C@@H](OC(=O)c3ccccc3)[C@@H]3[C@]4(OC(C)=O)CO[C@@H]4C[C@H](O)[C@@]3(C)C(=O)[C@H](OC(C)=O)C(=C1C)C2(C)C
inactive: [8]
active: [1] 29.3 nM | [9] 41.4 nM | [6] 41.4 nM

CCC(=O)OC1CCC2C3CCC4=CC(=O)CC[C@@]4(C)C3CC[C@]12C (stereo partly drawn)
not listed: [3] | [10]
inactive: all other assays above

C[C@@]12OC(=O)[C@]1([C@@H](O)[C@@H]1C=CCCC1)NC(=O)[C@H]2CCCl
active: [1] 293 nM | [8] 4140 nM | [2] 329 nM | [3] 329 nM | [4] 737 nM | [9] 1170 nM | [7] 2350 nM

CC(C)(C)C(O)C(Oc1ccc(Cl)cc1)n1cncn1 (stereo not drawn)
not listed: [10]
inactive: all other assays above

C[C@@H]1O[C@@H](O[C@@H]2C=C3CC[C@@H]4[C@@H](CC[C@]5(C)[C@H](c6ccc(=O)oc6)CC[C@@]45O)[C@@]3(C)CC2)[C@H](O)[C@H](O)[C@H]1O
active: [1] 7.4 nM | [2] 16.5 nM | [3] 16.5 nM | [4] 16.5 nM | [5] 46.5 nM | [9] 185 nM | [6] 16.5 nM

COc1cc([C@@H]2c3cc4c(cc3[C@@H](O)C3COC(=O)C32)OCO4)cc(OC)c1O (stereo partly drawn)
inactive: [8] | [5] | [9] | [6] | [7]
active: [1] 293 nM

O=C(Nc1ccncc1)C(=O)c1cn(Cc2ccc(Cl)cc2)c2ccccc12
inactive: [5]
active: [1] 369 nM | [2] 465 nM | [3] 465 nM | [4] 414 nM | [9] 585 nM | [6] 928 nM

CC(C)[C@]12O[C@@H]1[C@@H]1O[C@]13[C@]1(O[C@H]1C[C@@H]1C4=C(CC[C@@]13C)C(=O)OC4)[C@H]2O
active: [1] 32.9 nM | [2] 73.7 nM | [3] 26.1 nM | [4] 52.2 nM | [9] 46.5 nM | [6] 104 nM | [7] 148 nM
inactive: [8]

O=C(O)COc1nc(Cl)c(Cl)cc1Cl
not listed: [9] | [10]
inactive: all other assays above

Cc1[nH]nc2ccc(-c3cncc(OC[C@@H](N)Cc4c[nH]c5ccccc45)c3)cc12
inactive: [4]
active: [1] 3290 nM | [8] 18500 nM | [9] 2610 nM | [6] 2610 nM | [7] 2960 nM

CC(C)(O)C=CC(=O)[C@](C)(O)[C@H]1[C@H](O)C[C@]2(C)[C@@H]3CC=C4[C@@H](C=C(O)C(=O)C4(C)C)[C@]3(C)C(=O)C[C@@]12C
active: [1] 117 nM | [8] 2610 nM | [2] 208 nM | [3] 208 nM | [4] 465 nM | [5] 827 nM | [9] 147 nM | [6] 1470 nM | [7] 264 nM

CC=C(C)C(=O)O[C@H]1C(C)=C2[C@@H]3OC(=O)[C@@](C)(O)[C@@]3(O)[C@@H](OC(=O)CCC)C[C@](C)(OC(C)=O)[C@@H]2[C@@H]1OC(=O)CCCCCCC
inactive: [1] | [8] | [2] | [3] | [4] | [7]

COc1cc2cc(c1Cl)N(C)C(=O)C[C@H](OC(=O)C(C)C)[C@]1(C)O[C@H]1[C@H](C)[C@@H]1C[C@@](O)(NC(=O)O1)[C@H](OC)C=CC=C(C)C2
active: [1] 1 nM | [9] 26100 nM | [6] 11.7 nM
inactive: [8] | [5]

CC[C@@]1(O)C(=O)OCc2c1cc1n(c2=O)Cc2cc3ccccc3nc2-1
active: [1] 73.7 nM | [2] 1040 nM | [3] 369 nM | [4] 465 nM | [5] 737 nM | [9] 104 nM | [6] 147 nM | [7] 2090 nM | [10] 3550 nM

C=CCON=C(C[C@H]1O[C@@H]2O[C@]3(C)CC[C@@H]4[C@H](C)CC[C@@H]([C@H]1C)[C@@]24OO3)[C@H]1O[C@@H]2O[C@]3(C)CC[C@H]4[C@H](C)CC[C@@H]([C@@H]1C)[C@@]24OO3
inactive: [7]
active: [3] 52.2 nM

CC(=O)NCCc1c[nH]c2ccccc12
inactive: [10]

C[C@@H]1O[C@H](C[N+](C)(C)C)C[C@H]1O
inactive: [10]

NC(CCP(=O)(O)O)C(=O)O (stereo not drawn)
inactive: [10]

C/C=C(/C)C(=O)O[C@H]1C(C)=C2[C@H]([C@@H]1OC(=O)CCCCCCC)[C@@](C)(OC(C)=O)C[C@H](OC(=O)CCC)[C@@]1(O)[C@H]2OC(=O)[C@@]1(C)O
inactive: [10]

NCCc1c[nH]c2ccccc12
inactive: [10]

Cc1nccc2c1[nH]c1ccccc12
active: [10] 79400 nM

C[N+]1(C)C2CC(OC(=O)[C@H](CO)c3ccccc3)CC1C1OC12 (stereo partly drawn)
inactive: [10]

CC(=Cc1csc(C)n1)[C@@H]1C[C@H]2O[C@]2(C)CCC[C@H](C)[C@@H](O)[C@@H](C)C(=O)C(C)(C)[C@@H](O)CC(=O)O1
inactive: [5]
active: [1] 3.3 nM | [2] 26.1 nM | [3] 10.4 nM | [9] 13.1 nM | [6] 13.1 nM

Cc1c(C(=O)Nc2cccc(C(F)(F)F)c2)cc(-c2ccccc2)n1CCCN1CCOCC1
active: [2] 24000 nM | [3] 21400 nM | [6] 42700 nM

S=C(SSC(=S)N1CCCCC1)N1CCCCC1
active: [3] 329 nM | [5] 36900 nM
inactive: [8] | [7]

CC(C)NC(C)Cc1ccc(I)cc1 (stereo not drawn)
inactive: [10]

Cc1ccccc1-n1c(Cn2ncc3c(N)ncnc32)nc2cccc(C)c2c1=O
inactive: [8] | [2] | [3] | [5] | [7]
active: [6] 23300 nM

COc1ccc2c(c1)CN(C)CC2c1ccc(Cl)c(Cl)c1 (stereo not drawn)
inactive: [8]
active: [2] 20800 nM | [3] 18500 nM | [9] 23300 nM | [6] 23300 nM

CCCN1CCC[C@H](c2cccc(O)c2)C1
inactive: [10]

O=C(O)CCCOc1ccc(Cl)cc1Cl
not listed: [1] | [3] | [10]
inactive: all other assays above

Cc1ccccc1-n1c(Cn2cnc3c(N)ncnc32)nc2cccc(C)c2c1=O
not listed: [1] | [10]
inactive: all other assays above

C[C@]12CCC3C(CC[C@H]4C[C@H](O)CC[C@]34C)C1CC[C@@H]2C(=O)CO (stereo partly drawn)
inactive: [10]

C#CCOC(=O)C1=CCCN(C)C1
inactive: [10]

C[N+]1(C)C2CCC1CC(OC(=O)C(CO)c1ccccc1)C2 (stereo not drawn)
inactive: [10]

O=C(N[C@H]1CN2CCC1CC2)c1ccc(Cl)cc1
active: [4] 414 nM | [6] 10400 nM
inactive: [8] | [10]

C[C@H]1CCCC=CC2C[C@H](O)C[C@@H]2[C@H](O)C=CC(=O)O1 (stereo partly drawn)
active: [2] 208 nM | [3] 827 nM | [4] 329 nM | [5] 3690 nM | [6] 46.5 nM | [7] 132 nM

CC[C@@H](C(N)=O)N1CCCC1=O
inactive: [10]

O=c1[nH]c2ccc(Cl)cc2c(N[C@@H]2CN3CCC2CC3)c1-c1nc2ccccc2[nH]1
active: [8] 18500 nM | [2] 1310 nM | [3] 3690 nM | [4] 2330 nM | [5] 5220 nM | [9] 1310 nM | [6] 657 nM | [7] 5260 nM

CC1=NN=C(c2ccc(N)cc2)c2cc3c(cc2C1)OCO3
active: [10] 56200 nM

CN1C2CCC1CC(OC(=O)c1cc(Cl)cc(Cl)c1)C2 (stereo not drawn)
inactive: [10]

CC[C@@H]1[C@@H](C)O[C@@](O)([C@@H](C)[C@H](O)[C@H](C)[C@H]2OC(=O)C=CC=C[C@@H](C)[C@@H]([C@@H](C)[C@@H](O)[C@H](C)[C@@]3(O)C[C@H](O[C@H]4C[C@H](O)[C@H](O)[C@H](C)O4)[C@H](CC)[C@@H](C)O3)OC(=O)C=CC=C[C@@H]2C)C[C@H]1O[C@H]1C[C@H](O)[C@H](O)[C@H](C)O1
inactive: [8] | [2] | [4] | [9] | [6]

Cc1c(N)nc([C@H](CC(N)=O)NC[C@@H](N)C(N)=O)nc1C(=O)N[C@H](C(=O)N[C@@H](C)[C@H](O)[C@@H](C)C(=O)N[C@@H](C(=O)NCCc1nc(-c2nc(C(=O)NCCC[S+](C)C)cs2)cs1)[C@@H](C)O)C(O[C@H]1O[C@H](CO)[C@H](O)[C@@H](O)[C@@H]1O[C@H]1O[C@H](CO)[C@@H](O)[C@H](OC(N)=O)[C@H]1O)c1cnc[nH]1 (stereo partly drawn)
inactive: [8] | [2] | [3] | [5] | [9] | [6]

C[C@@H](N)Cc1cnc[nH]1
inactive: [10]
